{"source": "PubChem BioAssay (EPA / NIEHS)", "note": "Calls of active or inactive are those of the source. Rule for the calls: active = hit-call score of the fitted dose curve at least 0.9, where 1 is the maximum; inactive = score below 0.9."}
{"experiment": "ATG_AP_1_CIS: Attagene CIS-FACTORIAL HepG2 Assay for human Activator Protein 1 (AP-1) (AID 2282931)", "conditions": "HepG2 Attagene cis-factorial AP-1 reporter mRNA; actives raise or lower the signal", "description": "ATG_CIS is a cell-based, multiplexed-readout assay that uses HepG2, a human liver cell line, with measurements taken at 24 hours after chemical dosing in a 24-well plate.ATG_AP_1_CIS is one of 52 assay component(s) measured or calculated from the ATG_CIS assay. It is designed to make measurements of mRNA induction, a form of inducible reporter, as detected with fluorescence intensity signals by Reverse transcription polymerase chain reaction (RT-PCR) and Capillary electrophoresis technology.Data from the assay component ATG_AP_1_CIS was analyzed into 1 assay endpoint. This assay endpoint, ATG_AP_1_CIS, was analyzed with bidirectional fitting relative to DMSO as the negative control and baseline of activity. Using a type of inducible reporter, measures of mRNA for gain or loss-of-signal activity can be used to understand the reporter gene at the transcription factor-level as they relate to the gene FOS and JUN. Furthermore, this assay endpoint can be referred to as a primary readout, because this assay has produced multiple assay endpoints where this one serves a reporter gene function. To generalize the intended target to other relatable targets, this assay endpoint is annotated to the dna binding intended target family, where the subfamily is basic leucine zipper.\nHuman liver HepG2 cells are transiently transfected with multiple reporter transcription units (MRTUs) in 6-well plates using FuGene 6 reagent (Roche; 3 ml FuGene/1 mg DNA). The MRTU constructs are regulated by a cis-regulating element (promoter). […] A major difference between the CIS and TRANS system is that in CIS activities of endogenous TFs are measured, whereas the TRANS assay evaluates changes in activities of exogenous, chimeric NR-Gal4 proteins. […] At the end of 24 hour incubation, total RNA was isolated using TriZol reagent (Invitrogen). The isolated RNA is then reverse-transcribed using oligo(dT) primer and Mo-MLV reverse transcriptase (Invitrogen) with DNAse I (Ambion) treatment for 30 min. The one-tenth of the produced cDNA was amplified by PCR using Taq DNA polymerase (Invitrogen) and two reporter sequence-specific primers. The PCR products were fluorescently labeled by primer extension with 6-arboxyfluorescein (6-FAM) 5'-labeled reporter sequence-specific primer (2 min at 95 C, 20 s at 68 C and 10 min at 72 C) and these products were digested with 5U of HpaI (New England Biolabs) for 2h at 37 C. The fragments were purified using Qiaquick PCR columns (Qiagen), analyzed on an ABI 3130xL genetic analyzer (Applied Biosystems) with peak positions identified by using a set of X-rhodamine (ROX)-labeled MapMarker1000 molecular weight standards (BioVentures). The raw capillary electrophoresis data was processed using Attagraph software (Attagene)."}
{"smiles": "CCN(CC)CCOc1ccc(C(=C(Cl)c2ccccc2)c2ccccc2)cc1", "outcome": "inactive"}
{"smiles": "CCCCCCC(CCCCCCCCCCC(=O)OCC(COC(C)=O)OC(C)=O)OC(C)=O", "note": "(stereo not given)", "outcome": "inactive"}
{"smiles": "C/C=C/c1ccc(OC)cc1", "outcome": "inactive"}
{"smiles": "O=C(O)c1cccnc1", "outcome": "inactive"}
{"smiles": "CC(C)OC(=O)C(C)(C)Oc1ccc(C(=O)c2ccc(Cl)cc2)cc1", "AC50": "74.4 µM (active)"}
{"smiles": "COc1ccc(C(=O)Nc2nc3ccccc3c(NCc3ccccc3)c2C#N)cc1", "outcome": "inactive"}
{"smiles": "CC(C)NCC(O)c1ccc(O)c(O)c1", "note": "(stereo not given)", "outcome": "inactive"}
{"smiles": "CC(=O)[C@@]1(O)CC[C@H]2[C@@H]3CCC4=CC(=O)CC[C@]4(C)[C@H]3CC[C@@]21C", "outcome": "inactive"}
{"smiles": "Cc1cc(Cc2ccc(N)c(C)c2)ccc1N", "outcome": "inactive"}
{"smiles": "O=C(N[C@@H](c1ccccc1)[C@@H]1CCCCN1)c1cccc(C(F)(F)F)c1Cl", "AC50": "9.01 µM (active)"}
{"smiles": "NC1CCCCC1", "outcome": "inactive"}
{"smiles": "CC1=C(C)S(=O)(=O)CCS1(=O)=O", "AC50": "166 µM (active)"}
{"smiles": "Oc1ccc(O)cc1", "AC50": "48.3 µM (active)"}
{"smiles": "Oc1ccccc1O", "AC50": "13.3 µM (active)"}
{"smiles": "CCc1nc(N)nc(N)c1-c1ccc(Cl)cc1", "AC50": "2.53 µM (active)"}
{"smiles": "CN(C)CCCN1c2ccccc2Sc2ccc(Cl)cc21", "AC50": "18.2 µM (active)"}
{"smiles": "CO[C@@H]1COCC[C@@H]1N[C@@H]1CC[C@@](C(=O)N2CCc3ncc(C(F)(F)F)cc3C2)(C(C)C)C1", "outcome": "inactive"}
{"smiles": "S=c1[nH]c2ccccc2s1", "AC50": "19.8 µM (active)"}
{"smiles": "NC(=Nc1ccccc1)Nc1ccccc1", "outcome": "inactive"}
{"smiles": "CC1(C)C(=O)NC(=O)N1CO", "outcome": "inactive"}
{"smiles": "CCCCC(CC)COC(=O)CCCCCCCC(=O)OCC(CC)CCCC", "note": "(stereo not given)", "outcome": "inactive"}
{"smiles": "O=C1O[C@H]([C@H](O)CO)C(O)=C1O", "outcome": "inactive"}
{"smiles": "CC(C)COC(=O)CCCCC(=O)OCC(C)C", "outcome": "inactive"}
{"smiles": "Nc1nc(=S)c2[nH]cnc2[nH]1", "AC50": "12 µM (active)"}
{"smiles": "CC(C)c1cccc(C(C)C)c1NC(=O)NS(=O)(=O)c1cc(C(C)(C)O)co1", "outcome": "inactive"}
{"smiles": "CN(C)C(=O)NC1(c2ccccc2)CCN(CCC[C@]2(c3ccc(Cl)c(Cl)c3)CCCN(C(=O)c3ccccc3)C2)CC1", "AC50": "2.75 µM (active)"}
{"smiles": "O=C1c2c(O)cccc2Cc2cccc(O)c21", "outcome": "inactive"}
{"smiles": "CCC(C)N(C)C(=O)c1cc2ccccc2c(-c2ccccc2Cl)n1", "note": "(stereo not given)", "AC50": "84.8 µM (active)"}
{"smiles": "O=C(O)c1[nH]n(-c2ccc(S(=O)(=O)O)cc2)c(=O)c1N=Nc1ccc(S(=O)(=O)O)cc1", "outcome": "inactive"}
{"smiles": "Cc1cn([C@H]2C=C[C@@H](CO)O2)c(=O)[nH]c1=O", "outcome": "inactive"}
{"smiles": "CC(=O)OCC(COC(C)=O)OC(C)=O", "outcome": "inactive"}
{"smiles": "CN(C)CCCN(C)CCCN(C)C", "outcome": "inactive"}
{"smiles": "CCCCCCCCCCCCCCCCO", "outcome": "inactive"}
{"smiles": "CCOCCOCCO", "outcome": "inactive"}
{"smiles": "COC(=O)CCCC(=O)OC", "outcome": "inactive"}
{"smiles": "COc1ccc(OC(F)(F)F)cc1CN[C@H]1CCCN[C@H]1c1ccccc1", "outcome": "inactive"}
{"smiles": "CCCCCCCCCC[N+](C)(C)[O-]", "outcome": "inactive"}
{"smiles": "CCCCc1nc2cccnc2n1Cc1ccc(-c2ccccc2-c2nnn[nH]2)cc1", "outcome": "inactive"}
{"smiles": "OCC(CO)n1cnc(-c2ccc(F)cc2)c1-c1ccnc(Oc2ccccc2)n1", "outcome": "inactive"}
{"smiles": "C#CC(O)C(CC)CCCC", "note": "(stereo not given)", "AC50": "100 µM (active)"}
